# The full ranking holds about 2,900 compounds; the median of “NF-kB SEAP reporter activity, fold change vs agonist alone” is about 0.99, and the highest 2% start at about 2.6. Many of the other results were omitted from the sample, so the highest values are more common in it than they were.
# Assays:
# [1] = test system: RAW-Dual; assay: NF-kB SEAP reporter activity, fold change vs agonist alone; cytotoxicity flag (confluency mask): not cytotoxic; higher = enhanced NF-kB activity
# Method in brief: (§1)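 Cytotoxic wells were those whose IncuCyte confluency was below 70% of agonist controls in both mask sets. The cells were RAW-Dual macrophages at 50,000 cells/well in DMEM on 384-well plates, dosed with 50 nL of library stock by pin tool, stimulated with a PRR agonist 1 h later, and kept at 37 °C, 5% CO2 for 20 hours. IRF and NF-κB reporter activity, as fold change over agonist-alone wells, came from supernatant read by QuantiLuc luminescence and QuantiBlue absorbance, respectively.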
# [2] = test system: RAW-Dual; assay: NF-kB SEAP reporter activity, fold change vs agonist alone; higher = enhanced NF-kB activity; settings: library stock concentration (final ~1000-fold dilution): 10 mM
# Method in brief: as §1
# [3] = test system: RAW-Dual; assay: NF-kB SEAP reporter activity, fold change vs agonist alone; cytotoxicity flag (confluency mask): cytotoxic (confluency <70% of control); higher = enhanced NF-kB activity
# Method in brief: as §1
# [4] = agonist: ODN 1826 (TLR9) 0.5 ug/mL
# [5] = agonist: Pam2CSK4 (TLR2/6) 0.1 ug/mL
# [6] = agonist: Pam3CSK4 (TLR2/1) 0.1 ug/mL
# [7] = cytotoxicity flag (confluency mask): not cytotoxic, agonist: Imiquimod (TLR7) […]
# [8] = cytotoxicity flag (confluency mask): not cytotoxic, agonist: MPLA (TLR4) […]
structure (smiles),measurement,setting,value
Cc1ccc(Sc2cncc3sc(C(N)=O)cc23)cc1 (library stock concentration (final ~1000-fold dilution): 10 mM),NF-kB SEAP reporter activity,[1]; agonist: LPS (TLR4) 0.1 ug/mL,2.89
same,NF-kB SEAP reporter activity,[1]; [4],2.2
same,NF-kB SEAP reporter activity,[1]; [5],1.62
same,NF-kB SEAP reporter activity,[1]; [6],3.34
Cc1ccc(Sc2cncc3sc(C(N)=O)cc23)cc1,NF-kB SEAP reporter activity,[2]; [7],2.48
same,NF-kB SEAP reporter activity,[2]; [8],1.93
CCCC(=O)Nc1cccc(NC(=O)c2ccccc2Br)c1 (library stock concentration (final ~1000-fold dilution): 10 mM),NF-kB SEAP reporter activity,[1]; agonist: LPS (TLR4) 0.1 ug/mL,0.939
same,NF-kB SEAP reporter activity,[1]; [4],0.996
same,NF-kB SEAP reporter activity,[1]; [5],0.966
same,NF-kB SEAP reporter activity,[1]; [6],1.15
O=C(CCCCCCCC(=O)NCCO)NCCO (library stock concentration (final ~1000-fold dilution): 10 mM),NF-kB SEAP reporter activity,[1]; agonist: LPS (TLR4) 0.1 ug/mL,1.2
same,NF-kB SEAP reporter activity,[1]; [4],0.998
same,NF-kB SEAP reporter activity,[1]; [5],0.991
same,NF-kB SEAP reporter activity,[1]; [6],0.856
CCc1ccc(NC(=O)Nc2ccccc2)cc1,NF-kB SEAP reporter activity,[2]; [7],0.892
same,NF-kB SEAP reporter activity,[2]; [8],1.01
CCCCCCCCCCCCCCCCCC(=O)O (library stock concentration (final ~1000-fold dilution): 10 mM),NF-kB SEAP reporter activity,[1]; agonist: LPS (TLR4) 0.1 ug/mL,0.849
same,NF-kB SEAP reporter activity,[1]; [4],1.02
same,NF-kB SEAP reporter activity,[1]; [5],0.95
same,NF-kB SEAP reporter activity,[1]; [6],1.17
O=C(CCCCCCCC(=O)NCCO)NCCO,NF-kB SEAP reporter activity,[2]; [7],0.913
same,NF-kB SEAP reporter activity,[2]; [8],1.03
O=C(CCCCCCC(=O)NO)NO (library stock concentration (final ~1000-fold dilution): 10 mM),NF-kB SEAP reporter activity,[1]; agonist: LPS (TLR4) 0.1 ug/mL,3.77
same,NF-kB SEAP reporter activity,[1]; [4],1.62
same,NF-kB SEAP reporter activity,[1]; [5],0.78
same,NF-kB SEAP reporter activity,[1]; [6],1.21
O=C(CCCCCCC(=O)NO)NO,NF-kB SEAP reporter activity,[2]; [7],2.03
same,NF-kB SEAP reporter activity,[2]; [8],2.57
CCc1ccc(NC(=O)Nc2ccccc2)cc1 (library stock concentration (final ~1000-fold dilution): 10 mM),NF-kB SEAP reporter activity,[1]; agonist: LPS (TLR4) 0.1 ug/mL,1.12
same,NF-kB SEAP reporter activity,[1]; [4],0.823
same,NF-kB SEAP reporter activity,[1]; [5],0.702
same,NF-kB SEAP reporter activity,[1]; [6],0.652
O=C(CCCCCCC(=O)Nc1ccccc1)NO,NF-kB SEAP reporter activity,"[2]; cytotoxicity flag (confluency mask): cytotoxic (confluency <70% of control), agonist: Imiquimod (TLR7) […]",2.38
same,NF-kB SEAP reporter activity,"[2]; cytotoxicity flag (confluency mask): cytotoxic (confluency <70% of control), agonist: MPLA (TLR4) […]",2.6
CCCCCCCCCCCCCCCCCC(=O)O,NF-kB SEAP reporter activity,[2]; [7],0.96
same,NF-kB SEAP reporter activity,[2]; [8],1.05
CCCC(=O)Nc1cccc(NC(=O)c2ccccc2Br)c1,NF-kB SEAP reporter activity,[2]; [7],1.06
same,NF-kB SEAP reporter activity,[2]; [8],0.952
O=C(CCCCCCC(=O)Nc1ccccc1)NO (library stock concentration (final ~1000-fold dilution): 10 mM),NF-kB SEAP reporter activity,[3]; agonist: LPS (TLR4) 0.1 ug/mL,6.47
same,NF-kB SEAP reporter activity,[3]; [4],2.34
same,NF-kB SEAP reporter activity,[3]; [5],0.808
same,NF-kB SEAP reporter activity,[3]; [6],1.86
